Screening data: PubChem, National Center for Advancing Translational Sciences (NCATS)
Tau fluor counter: counter-screen for tau fibril formation inhibitors; tau K18 P301L Alexa594 fluorescence, heparin fibrillization; Potency, µM (titrated, usually from 57.7 µM), inactives show at the top dose activity change, negative = decrease; 280,000 compounds, 0.93% hits; AID 1463; also: potency is read from the fitted curve at half-maximal effect; nearly all actives have a fitted effect of over 55% in size
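Human K18 P301L tau (15 uM unlabeled plus 0.24 uM Alexa 594-labeled, final) in 100 mM sodium acetate pH 7 was mixed with compound and 20 uM heparin and incubated 6 hr at 37 C.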
Tau fibril ThT: inhibitors of human tau fibril formation, thioflavin T binding; recombinant tau K18 P301L, heparin-induced fibrillization, ThT fluorescence; 270,000 compounds, 2.1% hits; AID 1460; Potency, µM (doses to about 57.4 µM), for inactives: top-dose activity, negative = inhibition, most hits filed as inhibitors; P10636; also: potency is read from the fitted curve at half-maximal effect; nearly all actives have a fitted effect of over 55% in size
Target sequence (P10636 561-689 P618L limits assumed): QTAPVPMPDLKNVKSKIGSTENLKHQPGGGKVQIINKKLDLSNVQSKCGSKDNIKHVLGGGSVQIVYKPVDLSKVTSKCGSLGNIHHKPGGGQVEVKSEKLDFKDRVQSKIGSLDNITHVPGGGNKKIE
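Heparin-induced (20 uM) aggregation of recombinant human K18 P301L tau, 15 uM unlabeled with 0.24 uM labeled, pH 7 acetate buffer, 6 hr at 37 C with compound. Fibrils quantified by 30 uM ThT fluorescence after 1 hr ambient incubation.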
KDM4E inh: blocks human JMJD2E demethylase activity. B2RXH2. JMJD2E catalytic domain, FDH-coupled NADH fluorescence (FDH is formaldehyde dehydrogenase). Potency, µM (highest dose often 57.1 µM), without a hit: top-dose activity change, negative = inhibition, usual class: inhibitors. 230,000 compounds, 1.6% hits. AID 2147; active = well fitted inhibition curve with a large enough effect, not every such curve was filed as active; inconclusive = small, poorly fitted or top-dose-only effect, or another doubt; inactive = no such curve, though single readings can be large or run the other way;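 also: potency is read from the fitted curve at half-maximal effect; 0% = wells with enzyme and -100% = buffer wells without enzyme; nearly all actives have a fitted effect of over 50% in size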
Target sequence (B2RXH2 1-337 limits assumed): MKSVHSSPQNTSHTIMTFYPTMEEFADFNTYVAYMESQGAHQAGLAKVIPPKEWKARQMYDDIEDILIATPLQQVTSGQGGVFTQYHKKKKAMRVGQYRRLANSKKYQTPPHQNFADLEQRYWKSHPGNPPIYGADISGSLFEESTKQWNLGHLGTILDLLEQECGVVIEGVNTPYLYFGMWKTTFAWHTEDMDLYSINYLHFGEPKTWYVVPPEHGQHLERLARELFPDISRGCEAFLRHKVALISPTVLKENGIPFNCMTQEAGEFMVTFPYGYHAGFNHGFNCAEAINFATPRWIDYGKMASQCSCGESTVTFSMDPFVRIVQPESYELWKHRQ
Tau FP inhib: blocks human tau fibril formation measured by polarization. K18 P301L tau heparin fibrillization, Alexa594 FP, 6 h. Potency, µM (titrated, usually from 57.7 µM), for the others: at the highest dose activity, negative = inhibition, most hits filed as inhibitors. 280,000 compounds, 0.39% hits; also: potency is read from the fitted curve at half-maximal effect; nearly all actives have a fitted effect of over 55% in size
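Heparin (20 uM) drove fibril formation of recombinant tau K18 P301L, 15 uM unlabeled with 0.24 uM Alexa 594 label, for 6 hr at 37 C in 100 mM sodium acetate pH 7. Fluorescence polarization (555/632 nm) read 1 hr after 30 uM ThT.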
Sfp PPTase inh: blocks B. subtilis Sfp PPTase activity | Potency, µM, for inactives: largest response in the series, negative = inhibition, usual class: inhibitors | 310,000 compounds, 3.5% hits | Biochemical Sfp PPTase activity, qHTS | AID 1490;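 also: the enzyme is Sfp with the accession as filed and its product quenches rhodamine fluorescence; potency is read from the fitted curve at half-maximal effect; 0% = enzyme reaction without inhibitor and -100% = no enzyme wells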
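Step 1, compound plus 15 nM Sfp-PPTase, 15 min, room temperature. Step 2, add rhodamine-CoA (5 uM) and BHQ-2-YbbR (12.5 uM). Step 3, read 525/598 nm fluorescence at 0 and 30 min.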
FBPA coupling cs: coupling enzyme interference in Giardia aldolase counter-screen; coupling enzyme system counterscreen, AmpLite Red fluorescence; activity change, negative = inhibition, % at 58.2 µM, hits read low; 290,000 compounds, 0.67% hits; AID 2472; in the data active = activity change below about -30%
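Fluorescence at 525 nm excitation and 598 nm emission measured inhibition of the coupled detection system without aldolase. Compounds (at 57.5 uM final) were preincubated 10 min at room temperature with coupling enzyme reagent before a 20 min substrate/AmpLite Red step.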
Numbers without * were called inactive; ! = repeats disagree; [ ] = remark or other dose. Most compounds without a hit are left out; they make up all but 5.3% or so of the library. Unless noted, calls follow the shape of the dose curve; as a rule, active = well fitted curve in the direction sought with a large enough effect; inconclusive = small, poorly fitted or top-dose-only effect, or another doubt; inactive = no such curve, though single readings can be large; an effect the other way counts as inactive or inconclusive. Unless noted, % is scaled to controls: 0 for no effect and ±100 for the full control effect.

`CCc1ccc(C2/C=C\CNC(c3ccccc3)C(=O)N2Cc2ccc(C)cc2)cc1` (stereo unspecified) gave Sfp PPTase inh -6.7% and FBPA coupling cs 0.3.
For CCCCn1cc(S(=O)(=O)c2ccc(OC)cc2)c(=O)c2cc(CC)ccc21 the results were Tau fluor counter -11.7%, Tau fibril ThT -6.1% and Tau FP inhib 6.7%.
`CC(Nc1ccc(N2CCOCC2)cc1)C(=O)N1c2ccccc2CC1C` (stereo unspecified) gave Tau fluor counter inconclusive, Tau fibril ThT inconclusive, KDM4E inh -11.0%, Tau FP inhib -3.5%, Sfp PPTase inh 10µM* and FBPA coupling cs -26.4.
`COc1ccc(-c2[nH]c(-c3ccc(F)cc3)nc2SCC(=O)NC2CCCC2)cc1` gave Tau fluor counter -3.3%, Tau fibril ThT 8.1%, KDM4E inh -3.5%, Tau FP inhib 5.3%, Sfp PPTase inh -9.8% and FBPA coupling cs -4.0.
O=c1ccc2cc3c([nH]c4ccc(Br)cc43)oc-2c1O was read as Tau fluor counter inconclusive, Tau fibril ThT 14.1µM*, KDM4E inh inconclusive, Tau FP inhib inconclusive, Sfp PPTase inh 22.4µM* and FBPA coupling cs -9.6.
Screening CC1(C)Cc2c(c(N3CCOCC3)nc3snc(N)c23)CO1 returned Tau fluor counter -11.9%, Tau fibril ThT 12.6µM*, KDM4E inh inconclusive, Tau FP inhib inconclusive, Sfp PPTase inh -1.9% and FBPA coupling cs -2.5.
`Clc1nssc1=Nc1ccc(Br)cc1` gave Tau fluor counter -25.1%, Tau fibril ThT 12.6µM*, KDM4E inh 11.2µM*, Tau FP inhib inconclusive, Sfp PPTase inh 10µM* and FBPA coupling cs 2.4.
For Cc1[nH]c(-c2ccco2)nc1C(=O)O the results were Tau fluor counter 0.0%, Tau fibril ThT -1.7%, KDM4E inh -24.8%, Tau FP inhib -2.3%, Sfp PPTase inh 79.4µM* and FBPA coupling cs 1.3.
Screening N#C/C(C(=O)Nc1ccc(Cl)cc1)=C(/S)Nc1ccccc1 returned Sfp PPTase inh 0.794µM* and FBPA coupling cs 6.9.
For O=C(c1ccncc1)N1CCC2(CC1)CCN(c1ccc(-c3ccccc3)cc1)CC2 the results were Sfp PPTase inh 13.2% and FBPA coupling cs 3.0.
Cc1cn2c(=O)c(S(=O)(=O)NCc3ccccc3Cl)c(C)nc2s1 was read as Tau fluor counter -5.9%, Tau fibril ThT 0.7% and Tau FP inhib -1.3%.
Screening Cc1[nH]c2ccccc2c1C1(O)C(=O)N(Cc2ccccc2Cl)c2ccccc21 (stereo unspecified) returned Tau fluor counter inconclusive, Tau fibril ThT inconclusive and Tau FP inhib 10.7%.
Screening CCOC(=O)c1c(C)[nH]c(C2=NNC(=Nc3cccc(Cl)c3)SC2)c1C returned Tau fluor counter inconclusive, Tau fibril ThT 12.6µM*, KDM4E inh -11.1%, Tau FP inhib inconclusive, Sfp PPTase inh inconclusive and FBPA coupling cs -5.1.
`Cc1cc(NC(=O)CC(C)C)c(=O)n(Cc2ccccc2F)c1` gave Sfp PPTase inh -6.4% and FBPA coupling cs -35.6*.
Screening NC(=O)CC(NC(=O)c1ccccc1)c1ccc(NCCc2cccc(F)c2)c([N+](=O)[O-])c1 (stereo unspecified) returned Tau fluor counter -25.7%, Tau fibril ThT 15.8µM*, KDM4E inh 1.7%, Tau FP inhib -3.8%, Sfp PPTase inh -2.2% and FBPA coupling cs -1.8.
Screening COc1cc2c(cc1OC)C(c1ccc(F)cc1)N(c1ccccc1)C(=O)C2 (stereo unspecified) returned Tau fluor counter 2.1%, Tau fibril ThT -1.7% and Tau FP inhib 8.3%.
CCCCc1nc2c(c3c1C[C@H](C)OC3)CN(C(=O)c1cccnc1)CC2 was read as Tau fluor counter -1.5%[11.6 µM], Tau fibril ThT 2.9%[11.5 µM], KDM4E inh 8.2%[11.4 µM], Tau FP inhib -2.2%[11.6 µM], Sfp PPTase inh 10.3% and FBPA coupling cs 0.4.
For COc1ccccc1-n1c(-c2ccccc2)n[nH]c1=S the results were Tau fluor counter -3.4%, Tau fibril ThT -4.5%, KDM4E inh inconclusive, Tau FP inhib -6.3%, Sfp PPTase inh 70.8µM* and FBPA coupling cs 0.9.
C(=N\Nc1nc2ccccc2[nH]1)/C1CCCCC1 was read as Tau fluor counter inconclusive, Tau fibril ThT inconclusive, KDM4E inh 2.0%, Tau FP inhib inconclusive, Sfp PPTase inh -12.9% and FBPA coupling cs -2.4.
For O=c1cc(-c2cc3ccccc3oc2=O)c2ccc(O)cc2o1 the results were Tau fluor counter -15.6%, Tau fibril ThT -7.4%, KDM4E inh inconclusive, Tau FP inhib -1.4%, Sfp PPTase inh -12.4% and FBPA coupling cs 6.6.
For O=C(/C=C/c1cc[n+](CC(=O)c2ccc3cccc4c3c2CC4)cc1)c1ccc2cccc3c2c1CC3 the results were Tau fluor counter inconclusive, KDM4E inh inconclusive, Tau FP inhib -13.3%, Sfp PPTase inh 35.5µM* and FBPA coupling cs -5.0.
Oc1ccc(N=C/C=C/c2ccc(Br)cc2)cc1-c1nc2ccccc2s1 was read as Tau fluor counter inconclusive, Tau fibril ThT 11.2µM*, KDM4E inh 14.1µM*, Tau FP inhib -23.2%, Sfp PPTase inh -15.0% and FBPA coupling cs -11.0.
Screening OCCN1CCN(C(=S)c2ccc(Br)cc2)CC1 returned Tau fluor counter 7.8%, Tau fibril ThT 2.5%, KDM4E inh 3.8%, Tau FP inhib 6.8%, Sfp PPTase inh 31.6µM* and FBPA coupling cs 1.9.
`O=C(NNC(=S)Nc1ccccc1)C1CC1` gave Tau fluor counter -3.6%, Tau fibril ThT -4.4%, KDM4E inh 9.1%, Tau FP inhib 1.7% and Sfp PPTase inh -8.4%.
For CC(=O)Nc1cccc(NC(=O)CSc2cn(CC(=O)N(C(C)C)C(C)C)c3ccccc23)c1 the results were Tau fluor counter -14.1%, Tau fibril ThT -9.2% and Tau FP inhib -9.5%.
COC(=O)C1=C(C(=O)OC)[C@@H]2N(C)c3ccc(OC)cc3[C@@]23C[C@@H](C(=O)OC)N(S(=O)(=O)c2ccc(C)cc2)C3=N1 was read as Tau fluor counter -8.1%[11.6 µM], Tau fibril ThT 1.1%[11.5 µM], KDM4E inh 9.6%[11.4 µM], Tau FP inhib -0.8%[11.6 µM], Sfp PPTase inh 6.2% and FBPA coupling cs -0.4.
For NS(=O)(=O)c1ccc(NC(=S)N2CCN(Cc3ccc4c(c3)OCO4)CC2)cc1 the results were Tau fluor counter 1.7%, Tau fibril ThT -1.1%, KDM4E inh -2.7%, Tau FP inhib 1.8%, Sfp PPTase inh 22.4µM* and FBPA coupling cs 3.2.
O=C(O)CCNc1cc2ccccc2cc1C(=O)O was read as Tau fluor counter -25.4%, Tau fibril ThT 15.8µM*, KDM4E inh inconclusive, Tau FP inhib inconclusive, Sfp PPTase inh inconclusive and FBPA coupling cs -30.4*.
Screening CC(=O)OCC(NC(=O)C(COCc1ccccc1)NC(=O)OC(C)(C)C)C1OC(n2ccc(=O)[nH]c2=O)C(OC(C)=O)C1OC(C)=O (stereo unspecified) returned Sfp PPTase inh 10.2% and FBPA coupling cs 2.5.
